Assay outcomes from PubChem BioAssay.
Sampled rows, rich in hits. Any-hit rate of the full collection: about 7.4%.
ELG1 genotox: genotoxicity induction in ELG1-luciferase HEK293T cells | HEK293T ELG1-luciferase reporter, luminescence, 16 h | Potency, µM (highest dose often 46 µM), for the others: at the top dose activity change, positive = activation, most hits filed as activators | hit rate 1.3% among 330,000; further: % of control where 0% means no effect; nearly all actives have a fitted effect of over 60% in size
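HEK293T cells expressing luciferase-tagged ELG1 were treated with compound or DMSO for 16 hr at 37°C. Luciferase activity was then read after 30 min with ONE-Glo at room temperature; rising signal flags genetic stress.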
FLuc modulator: counter-screen for miR-21 project: firefly luciferase inhibitors or activators. P08659. purified FLuc, Km substrates, luminescence inhibition. Potency, µM (top dose mostly 57.5 µM), inactives show at the highest dose activity change, negative = inhibition, usual class: inhibitors. hit rate 6.9% among 360,000. AID 588342;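 further: plate controls were vehicle for no effect and reference inhibitor for full effect; nearly all actives have a fitted effect of over 55% in size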
Target sequence (P08659 whole entry, looked up): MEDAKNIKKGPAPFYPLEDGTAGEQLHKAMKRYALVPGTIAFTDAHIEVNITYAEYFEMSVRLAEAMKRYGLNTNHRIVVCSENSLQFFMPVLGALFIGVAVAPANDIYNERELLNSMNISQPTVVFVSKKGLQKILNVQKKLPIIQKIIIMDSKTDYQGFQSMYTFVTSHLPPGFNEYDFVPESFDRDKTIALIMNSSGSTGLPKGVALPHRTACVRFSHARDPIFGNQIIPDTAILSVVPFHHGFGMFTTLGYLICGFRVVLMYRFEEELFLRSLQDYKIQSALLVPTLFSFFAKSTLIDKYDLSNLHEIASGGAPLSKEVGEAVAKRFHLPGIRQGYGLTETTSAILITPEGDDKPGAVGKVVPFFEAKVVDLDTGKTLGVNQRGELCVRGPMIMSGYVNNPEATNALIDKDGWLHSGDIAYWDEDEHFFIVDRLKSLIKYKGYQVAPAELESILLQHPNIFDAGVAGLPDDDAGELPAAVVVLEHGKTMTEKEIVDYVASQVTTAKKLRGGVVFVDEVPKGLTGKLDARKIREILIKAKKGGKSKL
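Purified P. pyralis luciferase, 10 nM final, with Km-level 10 uM D-luciferin and 10 uM ATP in 50 mM Tris acetate pH 7.5, 10 mM Mg acetate, 0.01% Tween-20, 0.05% BSA; 6-point qHTS titration about 60 µM downward; luminescence read.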
NPC1 prom act: activators of NPC1 promoter; Huh7 NPC1 promoter luciferase reporter, 24 h; Potency, µM (doses to about 9.22 µM), for the others: at the highest dose activation, most hits filed as activators; hit rate 2.4% among 320,000; AID 485313; further: % of control where 0% means no effect; nearly all actives have a fitted effect of over 60% in size
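Stably transfected Huh7 (NPC1 promoter→luciferase), 1500 cells/well in Opti-MEM + 10% FBS, 2 h settle, then compound 24 h at 37 °C. Luminescence after 10 min with Amplite reagent.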
SMN2 splice up: increases expression of the SMN2 splice variant. HEK293 SMN2-luciferase splicing reporter, luminescence, 30-36 h. Potency, µM (series often up to 46.1 µM), without a hit: at the top dose activity change, positive = activation, actives largely listed as activators. hit rate 2.8% among 210,000. AID 1458; further: % of control where 0% means no effect; nearly all actives have a fitted effect of over 55% in size
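qHTS luciferase splicing reporter: luminescence rises when SMN2 exon 7 is included in transfected HEK293 cells. Compound exposure lasted 30-36 h at 37C, with 4.5 mM final sodium butyrate as control, followed by a ONE-Glo read.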
KinaseGlo FLuc: blocks Kinase-Glo luciferase, a counter-screen artifact | Potency, µM (titrated, usually from 38.3 µM), without a hit: at the highest dose activity change, negative = inhibition, actives largely listed as inhibitors | Q27757 | AID 1379 | hit rate 0.28% among 200,000 | Kinase-Glo luciferase, ATP luminescence, 8 min; further: on the % scale 0 is the no-effect control and ±100 the full control effect; nearly all actives have a fitted effect of over 60% in size
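Compounds were added to a substrate mix at pH 7.2 (50 mM imidazole, 10 uM ATP, within the enzyme's linear range), followed by Kinase-Glo detection reagent; luminescence was measured after 8 minutes at ambient temperature.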
Rab9 promoter act: activates the Rab9 promoter; Huh7 Rab9 promoter-luciferase reporter, luminescence, 24 h; hit rate 2.8% among 320,000; Potency, µM (series often up to 9.22 µM), for the others: top-dose activation, negative = inhibition, actives largely listed as activators; further: % of control where 0% means no effect; nearly all actives have a fitted effect of over 60% in size
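Promoter activation is measured as luciferase luminescence in Huh7 cells stably transfected with a Rab9 promoter–luciferase construct, following 24 h compound exposure at 37 °C and 10 min reagent incubation at ambient temperature.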
Numbers without * were called inactive; ? = inconclusive; . = no result given; [ ] = remark or other dose. The call rests on the fitted dose curve; in most records, active means well fitted curve in the direction sought with a large enough effect; inconclusive means small, poorly fitted or top-dose-only effect, or another doubt; inactive means no such curve, though single readings can be large; an effect the other way counts as inactive or inconclusive. Potency means the concentration at half of the fitted maximal effect.

SMILES	ELG1 genotox	FLuc modulator	NPC1 prom act	SMN2 splice up	KinaseGlo FLuc	Rab9 promoter act
COc1cccc(CNC(=O)c2cc(S(=O)(=O)N3CCCCC3)cn2C)c1	.	-2.7%	.	.	.	.
O=C(Nc1ccc(CN2CCOCC2)cc1)c1ccco1	?	21.3µM*	2µM*	.	.	1.41µM*
C=CCn1c(C)cc(C2=NNC(=Nc3ccc(C)cc3)SC2)c1C	6.4%	?	?	21.3%	-0.1%	?
Cc1cc(NC(=O)/C=C/c2ccccc2Cl)n(-c2nc3ccccc3[nH]2)n1	6.8%	1.35µM*	?	11.2µM*	-7.6%	2µM*
CCOC(=O)c1cnc(SCC(=O)c2ccc3c(c2)OCCO3)nc1N	4.2%	21.3µM*	0.0%	14.1%	21.5%	?
CCn1c(COc2ccc(OC)cc2)nc2ccccc21	16.9%	13.5µM*	?	1.0%	-7.8%	?
N/C(=N\OC(=O)c1ccc([N+](=O)[O-])cc1Cl)c1ccccn1	0.326µM*	0.12µM*	?	.	.	0.316µM*
CC(=O)Nc1ccc(NC(=O)c2cc(-c3ccccc3)nc3ccccc23)cc1	-10.3%	?	11.7%	.	.	7.4%
COc1ccc(-c2cc(CNS(=O)(=O)c3ccc(NC(C)=O)cc3)on2)cc1	-3.9%	-0.9%	-0.3%	.	.	0.5%
CCC(Sc1nnnn1C)C(=O)Nc1ccc(C(C)=O)cc1 (stereo not given)	18.4µM*	?	22.6%	?	0.3%	?
Cc1ccc(-c2nn(-c3ccccc3)cc2CO)cc1	?	15.1µM*	?	.	.	?
Cc1cc(Cl)ccc1OC(C)C(=O)OCC(=O)Nc1ccc2[nH]c(=O)[nH]c2c1 (stereo not given)	-1.8%	-0.5%	-4.1%	.	.	-0.8%
CCCCOc1ccc(-c2cn3ccccc3n2)cc1[N+](=O)[O-]	?	2.13µM*	?	6.31µM*	?	2.82µM*
COc1ccc(-n2nc(C(=O)Nc3cc(C)ccn3)c3c4ccccc4n(C)c3c2=O)cc1Cl	.	-2.1%	.	5.4%	.	.
Cc1ccc2[nH]c(=O)c(CN(C(=O)c3cccc(Cl)c3)C(C)(C)C)cc2c1	.	-2.1%	.	2.7%	.	.
O=C(N/N=C/c1c(Cl)cccc1Cl)c1n[nH]c2c1CCCC2	?	6.75µM*	2.82µM*	17.8µM*	8.91µM*	2.82µM*
Cc1ccc(-c2nn(-c3ccc(F)cc3)cc2C(=O)NCC2CCCO2)cc1 (stereo not given)	-8.7%	10.7µM*	-7.8%	.	.	10.4%
CN(CC(=O)Nc1ccc(Cl)cc1F)S(=O)(=O)c1ccc2c(c1)n(C)c(=O)c(=O)n2C	.	-3.1%	.	4.2%	.	.
COC(=O)CC1C(C)(C)C(=O)C2CC3=C4CC(=O)OC(c5ccoc5)[C@]4(C)CCC3[C@@]1(C)C2=O (stereo not given in full)	.	.	.	-26.5%	-3.3%	.
Cc1ccc(-c2cc(C(=O)N/N=C/c3ccoc3)c3ccccc3n2)cc1	-3.2%	4.78µM*	-8.4%	.	.	-7.1%
O=C(COC(=O)c1ccccc1)c1ccc(Br)cc1	8.9%	0.536µM*	2.24µM*	8.4%	?	3.98µM*
C[C@H](CCC(=O)O)[C@H]1CC[C@]2(C)[C@@H]3C(=O)C[C@H]4C(C)(C)[C@@H](O)CC[C@]4(C)[C@H]3C(=O)C[C@@]12C	.	.	.	2.5%[9.22 µM]	-2.0%[7.66 µM]	.
COc1ccc(N/C=C\C(=O)c2ccc3ccccc3c2)cc1	16.8%	?	2µM*	.	.	2.82µM*
CCc1ccc(OCC(=O)N/N=C(\C)c2ccc3c(c2)OCCO3)cc1	-4.7%	?	1.3%	8.1%	7.1%	-4.4%
Nc1cccc(Oc2ccc3c(c2)C(=O)N(CC2CCCO2)C3=O)c1 (stereo not given)	15.0%	23.9µM*	1.58µM*	.	.	1µM*
SMILES	ELG1 genotox	FLuc modulator	NPC1 prom act	SMN2 splice up	KinaseGlo FLuc	Rab9 promoter act
COc1ccc2nc3oc(C(=O)N4CCCCC4)cc3cc2c1	14.6µM*	6.75µM*	3.16µM*	14.1µM*	1.2%	2.82µM*
O=C(/C=C/Nc1ccccc1Br)c1ccccn1	.	0.0757µM*	.	?	12.6µM*	.
COC(=O)Cc1ccc(NC(=O)c2ccc(C(C)(C)C)cc2)cc1	-22.6%	1.35µM*	-29.2%	-86.9%	-2.8%	-19.2%
COc1ccc(-c2noc(CSc3ccccc3)n2)cc1OC	13.6%	13.5µM*	?	.	.	3.98µM*
COc1ccccc1NC(=O)Cn1cnc2c(cnn2-c2ccccc2)c1=O	2.5%	-5.7%	-11.8%	-30.3%	-2.4%	-1.5%
Oc1ccc(-c2csc(-c3c[nH]c4ccccc34)n2)c(O)c1	?	10.7µM*	3.55µM*	?	-1.4%	?
CN(Cc1ccco1)c1ncnc2ccc(-c3ccc4c(c3)OCCO4)cc12	.	-15.6%	-17.4%	.	.	-16.5%
O=C(COc1ccccc1Br)Nc1ccc2c(c1)OCCCO2	?	2.13µM*	1.26µM*	.	.	1.41µM*
COc1ccc(Br)cc1C(=O)Nc1nc2ccc(F)cc2s1	.	?	.	-54.2%	.	.
COC(=O)/C=C/c1cc(O)ccc1O	.	.	.	1.4%	.	.
CCOc1ccc(OCC)c(NC(=O)c2nnn(CC(=O)Nc3ccc(C)cc3C)c2N)c1	.	-0.5%	.	-4.3%	.	.
CCOC(=O)c1cnc(SC)nc1N	11.7%	-8.8%	-1.0%	-10.1%	4.4%	-0.7%
N#CC1=C(N)NC(SCC(=O)c2ccc(Br)cc2)=C(C#N)C12CCCCC2	-10.0%	-0.2%	-2.2%	-27.6%	-3.2%	-12.9%
O=C(NCCc1ccccc1)c1ccc(-c2ccccc2C(F)(F)F)o1	1.3%	?	-2.6%	8.5%	-1.1%	-0.7%
CCOC(=O)C1CCCN(C(=O)c2cc3cc4ccc(OC)cc4nc3o2)C1 (stereo not given)	-0.1%	?	2.4%	.	.	23.6%
CCCN1C(=O)C2(c3ccccc31)c1c(oc3ccccc3c1=O)C(=O)N2CCO (stereo not given)	.	-4.8%	.	-1.2%	.	.
O=C(CNCc1ccccc1Cl)Nc1ccc2c(c1)OCCO2	?	21.3µM*	3.16µM*	.	.	2.82µM*
Cc1ccccc1Nc1nc(-c2sc(NC(=O)c3cccc(Cl)c3)nc2C)cs1	0.0%	?	-0.6%	-18.3%	-7.1%	0.1%
CC(=O)Nc1ccc(N=Cc2c(O)c(C(=O)Nc3ccccc3)cc3ccccc23)cc1	-3.4%	0.675µM*	12.5%	-8.4%	?	22.5%
O=C(Nc1ccccc1Cl)c1ccc2nccnc2c1	2.3%	10.7µM*	3.16µM*	.	.	2.51µM*
COc1ccc(N2CCN(C(=O)c3ccc(-c4nc5ccccc5s4)o3)CC2)cc1	1.8%	9.53µM*	2.4%	.	.	17.8%
Cc1[nH]c2ccccc2c1C(=O)COC(=O)C1CC(=O)N(Cc2ccccc2)C1 (stereo not given)	-1.1%	11.0%	-1.2%	10.3%	4.4%	-8.3%
CC(C)c1ccc(C2NC(=O)NC3=C2CCc2ccccc23)cc1 (stereo not given)	-2.0%	0.1%	-5.4%	-33.0%	0.1%	0.6%
CCOC(=O)c1cc(C(=O)OCC)cc(-n2cc(O)c(C(=O)OCC)n2)c1	0.4%	-0.8%	0.2%	-0.1%	-1.4%	0.2%
CCOc1cc(C2NN=C(c3ccc(C)cc3)S2)ccc1O (stereo not given)	?	5.36µM*	3.16µM*	15.8µM*	-0.2%	3.55µM*
Cc1cc(NC(=O)c2cccs2)no1	12.1%	?	19.5%	.	.	23.4%
COc1cc2c(cc1OC)C1O[C@](CCCCN3C(=O)c4ccccc4C3=O)(C2)OC2=C1C(=O)CC(C)(C)C2	.	3.3%[11.5 µM]	3.6%[1.84 µM]	.	.	-4.8%[1.84 µM]
CCOc1ccc(NC(=O)c2c(C)nn(-c3ccc(F)cc3)c2-n2cccc2)cc1	.	-1.3%	.	.	.	.
